Compounds without any hit were thinned out: in the full panel of roughly 83,000, 20% have a hit.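 Single-concentration screen, 48 h exposure, 96-well plates. Endpoint: percent growth. Below 10 = active.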 Unmarked numbers belong to inactive results. The source made the active and inactive calls.

The subject of the first experiment is TK-10 renal. As to the kind of experiment: NCI-60 one-dose screen, 48 h (100 = growth as untreated, 0 = no growth, -100 = all killed). The conditions noted are these: 10 µM unless noted.
Consider `CCN1CCN(Cc2cn(-c3ccc(S(N)(=O)=O)cc3)nn2)CC1`, for which the growth was 108%.
Same read-out and setting: next, `Cc1cccc2c3c(sc12)C(c1ccc(Cl)cc1)c1c(nc(CC(=O)Nc2ccccc2)[nH]c1=O)O3` (stereo not given): 132%.
Still for that read-out and setting: next, `C=C=COc1cccc(/C(N)=N/C(N)=N/c2nc3ccccc3s2)c1`: 133%.
`Cc1cc2nc(C(Cl)Cl)nc(-c3cccs3)n2n1`: the growth is 18.2%.

Another experiment deals with ACHN renal. The description is as above. The settings on record: 10 µM unless noted.
Consider `COc1cc(-c2nnc(SCc3ccc(O)c4ncccc34)n2-c2ccccc2)cc(OC)c1OC`, for which the growth is 4.84% (active).
As for `CN1c2ccccc2Sc2cc(C=C(C#N)C#N)ccc21`, the growth was 101%.
As to `CC(=O)N(C)C1CCc2c(sc(NC(=O)c3ccc(C(C)(C)C)cc3)c2C(N)=O)C1` (stereo not given), the growth was 97.7%.
The same measure, in the same setting: as for `COc1cc(/C=N/NC(=O)c2cn(C3CC3)c3c(OC)c(N4CC5CCCNC5C4)c(F)cc3c2=O)ccc1O` (stereo not given), the figure is 35.3%; as for `CC1(C)[C@@H](O)CC[C@]2(C)[C@H]3CC[C@@H]4[C@H]5[C@H](C(=O)/C=C\c6ccc([N+](=O)[O-])cc6)CC[C@]5(O)CC[C@@]4(C)[C@]3(C)CC[C@@H]12`, 45.5%; as for `CCCCCc1ccc(S(=O)(=O)Nc2cccc(-c3csc(NC(=O)CN4CCN(C)CC4)n3)c2)cc1`, 91.8%.
Same read-out and setting: next, `O=S(=O)(NCCNc1nccc(-n2cnc3ccccc32)n1)c1ccc(Br)cc1`: 93.6%; `COc1ccccc1-n1cc(C#N)c(N)c1C(=O)c1ccc(Br)cc1`: 98.9%; `COc1cc2oc(-c3cccc(C(=O)N[C@@H](CC(C)C)C(=O)OC(C)(C)C)c3)cc(=O)c2c(OC)c1OC`: 69.7%.
On the same count and under the same terms, next, `CC1(C)CC[C@]23CC[C@]4(C)[C@H](CC[C@@H]5[C@@]6(C)CCCN(CO)C(C)(C)[C@@H]6CC[C@]54C)[C@H]2[C@H]1OC3`: 96.7%; `CCOC(=O)c1c(NC(=O)c2ccccc2C(F)(F)F)sc2c1CCC(=O)C2`: 6.88% (active); `COc1ccc(N2C(=O)c3cc(Cl)ccc3NC2SCc2ccccc2)cc1` (stereo not given): 101%.
Take `CCCCCc1ccc(S(=O)(=O)Nc2cccc(-c3csc(NC(=O)CNCCN(C)C)n3)c2)cc1`: the growth is 96.4%.
Turning to `O=C1CCCc2nc(Nc3ccc(S(=O)(=O)Nc4ccc([N+](=O)[O-])cc4)cc3)ncc21`, the growth was 104%.
For the compound `Clc1nc2ccccc2nc1-c1nnc(C2CCCCC2)o1`, the growth is 99.2%.
Regarding `Cc1ccc(C2=NN(C)C(=O)C3(CCCC3)C2)cc1`, the growth is 110%.
As to `O=C1[C@H]2Cc3c([nH]c4ccccc34)[C@@H](c3c(Cl)cccc3Cl)N2C(=O)CN1C1CCN(CC2CCCCC2)CC1`, the growth was 84.1%.
On the same count and under the same terms, next, `NC(=O)c1cccc(-n2ccc3cc(NC(=O)Nc4ccc(N5CCOCC5)c(C(F)(F)F)c4)ccc32)n1`: 11.6%; `COc1ccc(N2CCN(C3=C(Cl)C(=O)C(C)=C(C)C3=O)CC2)cc1`: 104%; `C=C(C=O)[C@@H]1CC[C@]2(C)[C@H](C(=O)C=C3[C@H]4C[C@](C)(C(=O)OC)CC[C@]4(C)CC[C@]32C)[C@@]1(C)CCC#N`: -12.5% (active).
Same read-out and setting: next, `CCOc1ccc(C(=O)Nc2ncc(Cc3ccc(F)cc3)s2)cc1`: 37.6%; `Cc1ccc(-c2cc3nc(C(Cl)Cl)nc(-c4cccs4)n3n2)cc1`: 21%.
Turning to `CCOC(=O)c1c(N)c(C#N)cn1-c1cc(OC)c(OC)c(OC)c1`, the growth was 101%.
Still for that read-out and setting: next, `CC(=O)C1=C(C)NC(NNC(N)=S)=NC1c1ccccc1` (stereo not given): 101%; `NS(=O)(=O)c1ccc(Nc2nc(N/N=C/c3ccccn3)nc(Nc3ccccc3)n2)cc1`: 17.5%; `Oc1cccc2ccc(-c3nnc(SCc4ccc(O)c5ncccc45)o3)nc12`: 7.94% (active).
Turning to `O=C1CCCC2=C1C(c1c[nH]c3ccc(Br)cc13)Cc1cc(Br)ccc1N2` (stereo not given), the growth was 36.2%.
On the same count and under the same terms, as for `COC(=O)c1[nH]nc2c1C1(C(=O)N(C)c3ccccc31)C(C#N)=C(N)O2` (stereo not given), the figure is 97.9%; as for `CC1=NC2=NC(=O)/C(=C3/N=C(C)C=C(c4ccccc4)N3N)NN2C(c2ccccc2)=C1`, 101%.
The same measure, in the same setting: next, `Nc1cc(-c2c[nH]c3ccc(Br)cc23)nc2cc(-c3c[nH]c4ccc(Br)cc34)nn12`: 7.87% (active); `O=S(=O)(NCCNc1nccc(-n2cnc3ccccc32)n1)c1ccc(Cl)cc1`: 96.4%.

The values are drawn from PubChem BioAssay (NCI).
